Assay results: the supplement of paper PMC7724964

T1: GNAZ 2-355 G-alpha (domain begin residue: 2, domain end residue: 355), P19086
T1 chain: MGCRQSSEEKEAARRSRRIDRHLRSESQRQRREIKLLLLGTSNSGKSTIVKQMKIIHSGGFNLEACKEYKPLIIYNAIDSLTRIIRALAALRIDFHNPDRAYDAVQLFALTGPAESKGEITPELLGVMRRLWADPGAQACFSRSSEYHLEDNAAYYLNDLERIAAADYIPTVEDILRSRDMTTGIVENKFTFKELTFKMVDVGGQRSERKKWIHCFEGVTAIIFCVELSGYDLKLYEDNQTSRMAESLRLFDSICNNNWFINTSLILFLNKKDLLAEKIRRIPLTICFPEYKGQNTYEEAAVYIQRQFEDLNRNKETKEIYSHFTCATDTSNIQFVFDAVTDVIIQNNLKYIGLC

T2: HOMER1 1-163 WH1 (domain begin residue: 1, domain end residue: 163), Q86YM7
T2 chain: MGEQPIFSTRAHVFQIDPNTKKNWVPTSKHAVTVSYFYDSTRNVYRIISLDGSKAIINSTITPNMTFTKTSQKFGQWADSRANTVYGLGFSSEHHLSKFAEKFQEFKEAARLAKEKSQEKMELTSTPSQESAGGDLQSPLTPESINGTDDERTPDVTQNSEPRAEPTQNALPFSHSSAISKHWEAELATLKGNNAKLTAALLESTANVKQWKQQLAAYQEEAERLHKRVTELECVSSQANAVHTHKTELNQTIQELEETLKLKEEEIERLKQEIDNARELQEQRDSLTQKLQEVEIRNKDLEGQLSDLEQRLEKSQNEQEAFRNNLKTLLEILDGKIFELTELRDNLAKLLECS

T3: HOMER2 1-111 WH1 (domain begin residue: 1, domain end residue: 111), Q9NSB8
T3 chain: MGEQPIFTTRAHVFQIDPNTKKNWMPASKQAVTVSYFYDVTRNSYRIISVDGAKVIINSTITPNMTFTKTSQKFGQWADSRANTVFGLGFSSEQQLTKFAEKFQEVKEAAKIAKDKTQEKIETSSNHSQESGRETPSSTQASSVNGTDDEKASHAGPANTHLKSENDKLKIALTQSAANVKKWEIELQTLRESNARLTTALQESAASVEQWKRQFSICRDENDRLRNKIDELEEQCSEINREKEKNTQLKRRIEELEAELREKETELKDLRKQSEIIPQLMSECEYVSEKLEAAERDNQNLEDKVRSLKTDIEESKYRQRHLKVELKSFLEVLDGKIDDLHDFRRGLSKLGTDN

T4: HOMER3 1-118 WH1 (domain begin residue: 1, domain end residue: 118), Q9NSC5
T4 chain: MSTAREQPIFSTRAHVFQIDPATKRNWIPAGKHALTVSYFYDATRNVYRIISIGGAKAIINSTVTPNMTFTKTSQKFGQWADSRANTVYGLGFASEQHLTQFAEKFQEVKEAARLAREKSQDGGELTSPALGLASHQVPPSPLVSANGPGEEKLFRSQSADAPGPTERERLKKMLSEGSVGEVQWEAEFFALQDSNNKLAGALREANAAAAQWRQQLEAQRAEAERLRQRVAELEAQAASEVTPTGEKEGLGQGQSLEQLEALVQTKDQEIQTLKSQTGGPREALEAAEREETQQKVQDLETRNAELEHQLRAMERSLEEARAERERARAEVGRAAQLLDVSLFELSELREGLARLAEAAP

T5: GNAQ 2-359 G-alpha (domain begin residue: 2, domain end residue: 359), P50148
T5 chain: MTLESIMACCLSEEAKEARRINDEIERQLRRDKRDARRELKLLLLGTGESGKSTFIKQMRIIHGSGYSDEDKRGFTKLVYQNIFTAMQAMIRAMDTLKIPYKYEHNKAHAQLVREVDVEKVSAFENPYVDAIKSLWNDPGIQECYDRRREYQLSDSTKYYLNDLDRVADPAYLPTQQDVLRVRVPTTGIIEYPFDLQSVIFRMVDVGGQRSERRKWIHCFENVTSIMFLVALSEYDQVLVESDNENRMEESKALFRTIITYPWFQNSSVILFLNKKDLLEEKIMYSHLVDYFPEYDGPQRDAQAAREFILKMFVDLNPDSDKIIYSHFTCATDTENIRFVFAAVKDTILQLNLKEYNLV

T6: HNF4A 148-377 Hormone_recep (domain begin residue: 148, domain end residue: 377), P41235
T6 chain: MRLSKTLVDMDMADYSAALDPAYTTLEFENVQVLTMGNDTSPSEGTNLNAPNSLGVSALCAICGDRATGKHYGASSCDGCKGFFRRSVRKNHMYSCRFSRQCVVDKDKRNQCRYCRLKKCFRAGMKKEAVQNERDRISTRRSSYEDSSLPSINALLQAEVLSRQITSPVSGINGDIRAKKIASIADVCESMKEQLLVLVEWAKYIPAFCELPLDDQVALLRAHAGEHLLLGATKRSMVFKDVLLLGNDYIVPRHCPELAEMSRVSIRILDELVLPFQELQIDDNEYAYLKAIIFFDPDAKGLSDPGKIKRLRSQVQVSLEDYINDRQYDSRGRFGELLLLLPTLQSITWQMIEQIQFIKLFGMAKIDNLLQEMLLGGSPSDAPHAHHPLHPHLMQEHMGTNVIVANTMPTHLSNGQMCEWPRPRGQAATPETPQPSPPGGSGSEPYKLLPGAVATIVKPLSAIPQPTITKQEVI


Biological target: T1, GNAZ 2-355 G-alpha (domain begin …
Test: phage ELISA signal ratio (GST-PRM binding over GST background); higher = stronger binding of peptide-phage to the PRM
Outline: (§1)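 Each value is the phage ELISA signal on the glutathione S-transferase (GST)-domain fusion divided by the signal on GST alone. Human peptide recognition domains were expressed in 96-well plates, fused to the C-terminus of GST, and selected against an M13 phage library carrying randomized, cysteine-free, glycine-flanked hexadecapeptides on the gene-8 major coat protein. After five selection rounds, approximately 48 individual clones from rounds 4 and 5 were tested by phage ELISA, and positive clones were sequenced.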

Row | Binder | phage ELISA signal ratio
1 | WETWFEQKEVLIDAYY | 14.6
2 | PGSENEAEYWFNIMRQ | 19.7
3 | GNHIWYWDQDEKLLEL | 30.4
4 | SPPQDVPPLWEYYHIW | 32.1
5 | EDSGLEWFMQWSHGYV | 13.9
6 | HAWWYNENLDQWVDTS | 16.7
7 | HEEGMAEQWFWLHFAP | 11.9
8 | EWSWSDSMHQFMNENT | 27.6
9 | WRWDEYDHQFVEEVQM | 25.2
10 | WVWDYSQDQWVPASVQ | 17.2
11 | NEWDIPLLDLTMLPWA | 8.79
12 | PQQHFWEMDVPMIQLW | 8.66
13 | QWEFEHDATLLVLEQM | 26.5
14 | VSYEWWMPGDTQMMEV | 11.2
15 | DMTRAVFWEFWDHLDV | 7.78
16 | MPFDHWTMDDVEMLVL | 17.5
17 | WSLMDDVSPWWEMEQI | 20.5
18 | HDVEPIWSMPWWQMDY | 17.6
19 | MLPFQDWYTQDDVLMN | 17.6
20 | DVEPLWSQWVTWDWQE | 11.1
21 | SMEWWSKGDVSLIDIS | 4.45
22 | DVPPLWMMAEYSFPWE | 5.11
23 | QWPTYSQWMTRDEILI | 3.11

biological target: HSPA8 394-614 HSP70 (domain begin residue: 394, domain end residue: 614), P11142; test: as above
Sequence (P11142 whole entry, looked up, tested part not stated): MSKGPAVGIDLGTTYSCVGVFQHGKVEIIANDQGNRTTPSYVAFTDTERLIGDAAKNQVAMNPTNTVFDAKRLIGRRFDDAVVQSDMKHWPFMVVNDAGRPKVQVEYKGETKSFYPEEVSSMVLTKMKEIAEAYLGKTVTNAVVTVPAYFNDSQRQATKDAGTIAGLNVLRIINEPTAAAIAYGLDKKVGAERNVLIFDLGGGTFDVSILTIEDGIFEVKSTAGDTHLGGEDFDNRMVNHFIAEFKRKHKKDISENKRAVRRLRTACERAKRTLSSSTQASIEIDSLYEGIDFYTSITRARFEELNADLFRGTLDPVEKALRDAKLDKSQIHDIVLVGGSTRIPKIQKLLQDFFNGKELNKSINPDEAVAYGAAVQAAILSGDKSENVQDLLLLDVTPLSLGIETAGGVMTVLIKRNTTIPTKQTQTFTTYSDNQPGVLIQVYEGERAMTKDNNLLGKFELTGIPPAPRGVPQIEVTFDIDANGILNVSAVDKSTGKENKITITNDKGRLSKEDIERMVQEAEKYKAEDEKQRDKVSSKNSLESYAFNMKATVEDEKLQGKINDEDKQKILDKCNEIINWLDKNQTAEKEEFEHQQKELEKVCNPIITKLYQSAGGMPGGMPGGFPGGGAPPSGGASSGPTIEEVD
Outline: as §1

Row | Binder | phage ELISA signal ratio
24 | QHMHFVMLDEIMYGMW | 23.6
25 | YNELEPEVAAWWWQYV | 8.35
26 | DAEMQDFIMAWWPELV | 8.68
27 | PDVLQQLWEAMRSENW | 20.4
28 | SLDQSDIRHIFYWMEW | 10.4

Biological target: T2, HOMER1 1-163 WH1 (domain begin residue: …
Test: as above
Outline: as §1

Row | Binder | phage ELISA signal ratio
29 | MEVMPPQGFQDAFLST | 4.78
30 | NWWHSDLQPPQEWQDE | 4.77

biological target: GNAI1 2-354 G-alpha (domain begin residue: 2, domain end residue: 354), P63096; test: as above
Sequence (P63096 whole entry): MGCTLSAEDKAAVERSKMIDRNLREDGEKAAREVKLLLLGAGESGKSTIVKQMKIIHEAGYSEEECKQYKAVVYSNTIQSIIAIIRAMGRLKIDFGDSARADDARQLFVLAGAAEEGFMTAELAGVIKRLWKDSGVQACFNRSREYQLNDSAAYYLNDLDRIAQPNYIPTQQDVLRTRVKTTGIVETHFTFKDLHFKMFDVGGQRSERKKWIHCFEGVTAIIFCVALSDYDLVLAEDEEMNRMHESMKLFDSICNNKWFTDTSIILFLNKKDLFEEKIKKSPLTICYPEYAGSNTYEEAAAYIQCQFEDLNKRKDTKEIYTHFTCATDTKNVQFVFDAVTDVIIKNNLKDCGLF
Outline: as §1

Row | Binder | phage ELISA signal ratio
31 | YHDTGLSNEWFMIRYF | 18
32 | IPDWLVDYEWGQWVEG | 31.6
33 | DAHWWEEPWFIKSQEE | 13.8
34 | IVVGDWENEWFAHLVK | 4.48
35 | SVPWYSEPWAIDMMSF | 49.6
36 | WWEAPWAMEMLDEETG | 16.6

biological target: HSPA9 438-651 HSP70 (domain begin residue: 438, domain end residue: 651), P38646; test: as above
Sequence (P38646 whole entry): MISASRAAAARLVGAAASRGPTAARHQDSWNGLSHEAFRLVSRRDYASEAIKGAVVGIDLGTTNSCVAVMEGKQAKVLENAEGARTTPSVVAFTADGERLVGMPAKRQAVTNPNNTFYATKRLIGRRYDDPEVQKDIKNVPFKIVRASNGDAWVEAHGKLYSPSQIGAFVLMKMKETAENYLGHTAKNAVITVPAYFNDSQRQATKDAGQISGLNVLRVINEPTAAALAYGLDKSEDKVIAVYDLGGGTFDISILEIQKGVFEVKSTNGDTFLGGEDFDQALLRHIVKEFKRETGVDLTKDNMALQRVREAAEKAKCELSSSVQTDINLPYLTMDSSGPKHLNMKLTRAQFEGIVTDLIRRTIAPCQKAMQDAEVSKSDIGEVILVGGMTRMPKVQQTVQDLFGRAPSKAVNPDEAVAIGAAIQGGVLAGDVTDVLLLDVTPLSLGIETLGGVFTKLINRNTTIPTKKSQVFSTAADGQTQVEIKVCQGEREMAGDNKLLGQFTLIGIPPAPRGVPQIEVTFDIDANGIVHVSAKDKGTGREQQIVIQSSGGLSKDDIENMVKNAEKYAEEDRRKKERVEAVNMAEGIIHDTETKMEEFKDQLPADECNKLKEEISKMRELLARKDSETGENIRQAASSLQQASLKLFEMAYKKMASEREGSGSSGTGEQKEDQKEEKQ
Outline: as §1

Row | Binder | phage ELISA signal ratio
37 | FYIYDTWVEWPPVVTV | 6.36
38 | VPWGDAQFSWPVEWMI | 8.49
39 | VMTLTELQDWLNAAYV | 15
40 | QVAMSEQSLNYFLTLL | 3.89
41 | ALEMTMEQWTYFLQEW | 10.8
42 | YQMTDWTTWEHFMHMT | 6.13
43 | TVSVTNIDMDMLSFLL | 15
44 | YMMDQHAWELLMTMMA | 16.4

Biological target: T3, HOMER2 1-111 WH1 (domain begin residue: …
Test: as above
Outline: as §1

Row | Binder | phage ELISA signal ratio
45 | WEEWTNWASPPHEYRF | 10.2
46 | HWVIPWETVPAPHEFH | 15.2
47 | WGSLDWEVALKPPVEF | 17.9
48 | SHITLIHEPPYGWTTN | 14.3
49 | YRYIAEVPEQFVDMHR | 15.5
50 | SDWLSTVWEHPMDWGA | 13.5

Biological target: T4, HOMER3 1-118 WH1 (domain begin residue: …
Test: as above
Outline: as §1

Row | Binder | phage ELISA signal ratio
51 | YHYIAEVPEQFVDMHR | 10.5
52 | TQAFQHDHFWESLVMF | 4.73
53 | RQYKWWEWLVVQQPKA | 5.84

Biological target: T5, GNAQ 2-359 G-alpha (domain begin …
Test: as above
Outline: as §1

Row | Binder | phage ELISA signal ratio
54 | ITAEWQAREEYKLRVQ | 29.2
55 | AWQISEEWKVREAYQQ | 25.5

biological target: HGS 1-154 VHS (domain begin residue: 1, domain end residue: 154), O14964; test: as above
Sequence (O14964 whole entry): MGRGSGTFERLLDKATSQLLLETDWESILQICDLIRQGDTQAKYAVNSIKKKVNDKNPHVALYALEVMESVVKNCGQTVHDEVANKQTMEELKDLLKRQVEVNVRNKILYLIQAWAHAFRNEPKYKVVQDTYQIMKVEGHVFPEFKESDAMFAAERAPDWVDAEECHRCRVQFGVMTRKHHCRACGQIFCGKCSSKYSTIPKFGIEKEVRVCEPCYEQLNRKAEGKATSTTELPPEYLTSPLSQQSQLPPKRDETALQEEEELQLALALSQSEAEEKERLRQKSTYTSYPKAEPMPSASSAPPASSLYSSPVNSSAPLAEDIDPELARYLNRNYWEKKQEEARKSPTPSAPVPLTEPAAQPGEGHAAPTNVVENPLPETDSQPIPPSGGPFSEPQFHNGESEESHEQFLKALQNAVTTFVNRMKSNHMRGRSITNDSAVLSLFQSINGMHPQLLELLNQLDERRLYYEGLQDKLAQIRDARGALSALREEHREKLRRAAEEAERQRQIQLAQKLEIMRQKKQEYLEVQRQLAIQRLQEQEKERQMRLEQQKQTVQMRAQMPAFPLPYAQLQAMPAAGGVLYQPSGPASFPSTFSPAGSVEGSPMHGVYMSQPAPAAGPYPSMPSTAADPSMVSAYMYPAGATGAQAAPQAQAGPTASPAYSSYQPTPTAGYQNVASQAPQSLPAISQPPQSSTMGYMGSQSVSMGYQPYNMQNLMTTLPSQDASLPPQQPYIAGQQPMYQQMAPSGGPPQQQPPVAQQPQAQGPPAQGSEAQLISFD
Outline: as §1

Row | Binder | phage ELISA signal ratio
56 | PNHWFVIPIGEWYQKI | 15.9

Biological target: T6, HNF4A 148-377 Hormone_recep (domain …
Test: as above
Outline: as §1

Row | Binder | phage ELISA signal ratio
57 | DWQGDHVHFWDLITME | 10.8
